Screen size: about 370,000 compounds; about 3,300 (0.89%) were called active. The sample holds actives, similar compounds and a random draw of the others, so the mix is not that of the screen. Unmarked numbers belong to inactive results.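 How the source made its calls: active means activation above the mean of all tested compounds plus 3 SD, computed per campaign excluding outliers beyond control limits (cut at about 13% in these data); inactive means the rest.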
biological target: Kallikrein-7 (Homo sapiens) (UniProt P49862); experiment: proKLK7 zymogen activators, primary screen, biochemical, fluorescence intensity (AID 652039); conditions: purified proKLK7, EDANS-DABCYL substrate fluorescence; at 7 µM; hits give high values; 100% is mature enzyme control, 0% vehicle
Sequence (P49862 whole entry, looked up): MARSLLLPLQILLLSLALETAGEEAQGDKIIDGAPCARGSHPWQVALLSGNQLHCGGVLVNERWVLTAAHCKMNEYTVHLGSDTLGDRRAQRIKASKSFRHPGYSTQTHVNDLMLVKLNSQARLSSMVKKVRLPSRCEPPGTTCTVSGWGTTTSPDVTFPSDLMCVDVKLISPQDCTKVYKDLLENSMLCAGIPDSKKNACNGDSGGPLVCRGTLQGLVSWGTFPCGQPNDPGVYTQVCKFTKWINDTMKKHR

| SMILES | activation |
| --- | --- |
| CCCOc1ccc(Oc2c(Cl)cnn(Cc3cccc4ccccc34)c2=O)cc1 | 0.98% |
| Cc1ccc(-c2c(N)nc3ncccn23)cc1 | 1.47% |
| CN(C)Cc1c(O)ccc2c(=O)c(-c3ccccc3Cl)coc12 | 40.3% (active) |
| CCc1nnc(NC(=O)CSc2nc3ccccc3c(=O)n2CCCOC)s1 | 0.09% |
| COc1ccc(CCNC(=O)C(=O)Nc2ccc3nc4n(c(=O)c3c2)CCCCC4)cc1OC | 0.82% |
| COc1ccc(-c2cc(C(F)(F)F)nc(SCCC(=O)NCc3ccco3)n2)cc1 | -0.49% |
| O=C(CSc1nc2ccccc2s1)NN=Cc1ccc(O)cc1O | -0.66% |
| CCc1cc(=O)oc2c(C)c(OCC(=O)NCCN3CCOCC3)ccc12 | 1.04% |
| COC(=O)c1c(C)c(C)nc(N)c1C#N | 33.8% (active) |
| CCN1CCN(C(=O)CN(C)S(=O)(=O)c2ccc(OC)cc2)CC1 | -0.44% |
| CN(C)CCCn1c(N)c(C#N)c2nc(C#N)c(C#N)nc21 | 78.7% (active) |
| Cc1cc(NS(=O)(=O)c2ccc(NC(=O)CSc3nnc(SCc4ccc(F)cc4)s3)cc2)nc(C)n1 | -0.24% |
| C=C(C)C#CC(Cc1ccccc1)NCC1CC1 (centres undefined) | 0.49% |
| CCc1cc(=O)oc2cc(C)cc(OC(C)C(=O)O)c12 (centres undefined) | 3.59% |
| O=C1c2ccccc2NC(c2ccccn2)N1NS(=O)(=O)c1ccccc1 (centres undefined) | 10.7% |
| COc1ccc(C(=O)COC(=O)c2ccc3ccccc3n2)cc1 | 0.19% |
| Cc1ccc(-c2noc(-c3ccccc3C(=O)NCC3CCCO3)n2)cc1 (centres undefined) | 0.54% |
| O=C(NCc1ccco1)c1cnn2c(C(F)(F)F)cc(-c3ccco3)nc12 | 0.06% |
| O=S1(=O)c2ccc(Br)cc2OC[C@H](Cc2ccccc2)N1Cc1cn(Cc2ccccc2)nn1 | -0.03% |
| CCCN(CCC)C(=S)Nc1cc(C(=O)OC)ccc1C(=O)OC | 0.15% |
| CC(=O)N1CCc2cc(S(=O)(=O)NCCC(=O)N3CCCC3)ccc21 | 0.03% |
| CCCc1cc(=O)oc2c(C)c(OCC(=O)Nc3ccccn3)ccc12 | -0.69% |
| O=C(OC12CCCN(C1)/C(=C/c1cccnc1)C2)C1CCCC1 (centres undefined) | 0.01% |
| CCCCNC(=O)CCn1c(=O)c2ccccc2n(Cc2cc(C)ccc2C)c1=O | -0.3% |

— PubChem BioAssay AID652039 (The Scripps Research Institute Molecular Screening Center, 2013)
